# In the library only some 11% were active in any assay of this set; here they are far more common.
# ALDH1A1 block: blocks purified human ALDH1A1 activity; Potency, µM (series often up to 75.3 µM), for the others: top-dose activity, negative = inhibition, actives largely listed as inhibitors; 7.3% of 220,000 active; Purified ALDH1A1, NADH fluorescence, propionaldehyde substrate;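 also: potency is read from the fitted curve at half-maximal effect; plate controls were no enzyme wells and a reference inhibitor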
# Target sequence (P00352 whole entry, looked up): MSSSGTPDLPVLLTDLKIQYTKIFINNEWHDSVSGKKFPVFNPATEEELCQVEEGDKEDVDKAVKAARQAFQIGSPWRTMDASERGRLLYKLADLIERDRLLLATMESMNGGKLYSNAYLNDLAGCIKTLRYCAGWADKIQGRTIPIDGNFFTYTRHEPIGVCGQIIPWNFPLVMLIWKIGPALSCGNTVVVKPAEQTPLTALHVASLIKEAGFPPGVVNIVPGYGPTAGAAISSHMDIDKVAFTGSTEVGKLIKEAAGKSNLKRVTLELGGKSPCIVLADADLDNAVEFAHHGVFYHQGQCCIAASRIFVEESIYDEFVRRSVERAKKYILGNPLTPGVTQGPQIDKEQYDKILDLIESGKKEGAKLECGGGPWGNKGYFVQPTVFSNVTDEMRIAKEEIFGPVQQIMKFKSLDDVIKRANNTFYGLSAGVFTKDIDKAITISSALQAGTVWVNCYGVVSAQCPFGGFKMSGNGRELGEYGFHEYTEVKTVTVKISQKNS
# HPGD inh: blocks human HPGD enzyme activity | purified HPGD, NADH fluorescence kinetic, PGE2 substrate | 4.3% of 150,000 active | Potency, µM, for the others: at the top dose activity change, negative = inhibition, hits mostly inhibitors | AID 894; also: potency is read from the fitted curve at half-maximal effect
# Target sequence (P15428 whole entry, looked up): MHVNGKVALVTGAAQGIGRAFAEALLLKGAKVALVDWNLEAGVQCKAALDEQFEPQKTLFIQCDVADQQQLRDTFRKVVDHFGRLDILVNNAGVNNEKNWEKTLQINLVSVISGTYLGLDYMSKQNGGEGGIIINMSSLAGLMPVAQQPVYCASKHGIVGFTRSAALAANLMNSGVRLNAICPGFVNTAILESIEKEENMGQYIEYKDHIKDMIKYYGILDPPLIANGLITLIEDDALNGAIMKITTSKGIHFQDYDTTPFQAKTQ
#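 NADH formation kinetics: reaction with 30 uM PGE2 and 1 mM NAD+ (final), 20 nM enzyme, Tris-HCl pH 8 with Tween 20, after 15 min compound preincubation at room temperature. Fluorescence change, last versus first of five reads.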
# IMPase Li cell: cell-permeable IMPase inhibitors with lithium potentiation. Potency, µM (doses to about 59.4 µM), for inactives: top-dose activity, negative = IMPase inhibition, most hits filed as inhibitors. CHO-M1 cells, IP1 TR-FRET (IP-One), carbachol + lithium. 0.35% of 210,000 active; active = well fitted inhibition curve with a large enough effect; inconclusive = small, poorly fitted or top-dose-only effect; inactive = no such curve, though single readings can be large or run the other way;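 also: IP1 builds up when IMPase is blocked and the TR-FRET signal falls; potency is read from the fitted curve at half-maximal effect; plate controls were basal vehicle for no effect and high inhibitor control for full effect; nearly all actives have a fitted effect of over 50% in size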
#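 Steps: plate 2000 CHO-M1 cells per well and culture 16–30 h; add compound and lithium; incubate 30 min, 37C; add d2-IP1 tracer and Eu cryptate anti-IP1 antibody in lysis buffer; read after 10 min at room temperature.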
# IMPase cell inh: cell-permeable inhibitors of inositol monophosphatase (IMPase); CHO-M1 cells, IP1 accumulation, HTRF TR-FRET ratio; inhibition (IP1 accumulation), % at 46.1 µM; 120,000 tested, under 10 active; active = well fitted curve in the direction sought with a large enough effect in the signal ratio, not every such curve was filed as active; inconclusive = small, poorly fitted or top-dose-only effect, or a change in a side signal; inactive = no such curve, though single readings can be large or run the other way; the % refers to the signal ratio;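 also: cells stimulated with carbachol in lithium chloride buffer; plate controls were DMSO basal wells for no effect and reference inhibitor wells for full effect; higher means more IMPase inhibition seen as more IP1 and lower FRET ratio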
#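 The IP-One HTRF competitive assay in carbachol-stimulated CHO-M1 cells quantifies cellular IP1. Compounds spanned up to 46 uM final, and activity is expressed as AC50 from concentration-response fits of the ratio and donor data.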
# PNC inhibitor: blocks assembly of the perinucleolar compartment | PC3M PTB-GFP, PNC prevalence imaging, 16 h; hits give low values | activity change (PNC), negative = inhibition, % at 10 µM | 3.1% of 140,000 active | AID 2417;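 active = readout at or below -70, meaning at least 70% loss of cells showing the perinucleolar compartment, a nuclear body marking cancer cells; inconclusive = readout between -30 and a set limit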;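 also: plate controls were DMSO wells for no effect and camptothecin positive control wells for full effect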
#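 PC3M cells stably expressing PTB-GFP, 750–1000 cells/well, treated 16 h at 37 °C with compound (23 nl of library stock), in duplicate. After paraformaldehyde fixation and Hoechst stain, imaged at 20x; PNC prevalence scored by image analysis.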
# An asterisk follows results filed as active; ? = inconclusive; nt = no result given; [ ] = another dose, or the depositor's remark. Unless noted, calls follow the shape of the dose curve; as a rule, active = well fitted inhibition curve with a large enough effect (not every such curve was filed as active); inconclusive = small, poorly fitted or top-dose-only effect, or another doubt; inactive = no such curve, though single readings can be large or run the other way. Unless noted, % is scaled to controls: 0 for no effect and ±100 for the full control effect.
SMILES,ALDH1A1 block,HPGD inh,IMPase Li cell,IMPase cell inh,PNC inhibitor
Cn1c(=O)c(CCc2ccccc2)nc2cnc(Oc3ccccc3)nc21,8.9µM*,-16%,3%,nt,nt
CCOc1ccc(NC(=O)C2CC(=O)N(c3ccc(C(C)C)cc3)C2)cc1 (configuration not stated),nt,nt,nt,6,nt
CC1=C(C(=O)OCC(C)C)C(c2cccc(F)c2)N2C(=O)C(C)SC2=N1 (configuration not stated),0.45µM*,?,29%[38.3 µM],4,?
CCN1C(=O)[C@H]2[C@H]3[C@H](O)[C@H](O)C/C(=N/O[C@@H](C)c4cn([C@H](CO)Cc5ccccc5)nn4)[C@@H]3CC[C@@H]2C1=O,2%[13.5 µM],nt,nt,nt,nt
CCn1c(=O)c(C(=O)NC(C)C)c(O)c2ccccc21,13µM*,-17%,24%[38.3 µM],-9,-10
CN1CCCc2cc3c(C(F)(F)F)cc(=O)oc3nc21,?,?,10µM*,?,-19
COc1ccccc1N1CCN(C(=O)CSc2nnc(NC(=O)C(C)C)s2)CC1,8.9µM*,nt,-3%,nt,nt
O=[N+]([O-])C(=C1Nc2ccccc2N1)/C(Cl)=C(/Cl)Br,24µM*,-7%,-4%,nt,-20
O=C(NC(=S)Nc1cc(-c2nc3ccccc3[nH]2)ccc1Cl)c1ccc2c(c1)OCO2,8.9µM*,20µM*,5%,nt,-1
O=C(N/C(=C/c1ccccc1)C(=O)N1CCCCCC1)c1ccccc1,?,nt,1%,nt,nt
N/C(=N\c1nc(CSc2nnnn2-c2ccccc2)cc(=O)[nH]1)Nc1ccccc1,5µM*,nt,2%,nt,nt
CCN1C(=O)/C(=C\c2nc3ccccc3c(=O)n2CC)c2ccccc21,14µM*,nt,30%,nt,nt
CCCc1cc(=O)[nH]c(SCc2csc(-c3ccccc3)n2)n1,-7%,-28%,-1%,nt,?
N#Cc1ccc(OC(=O)c2ccc(N=C(N)N)cc2)cc1,26%[13.5 µM],-3%,-9%,nt,nt
Cc1ccc(NC(=O)c2noc(C(C)C)c2[N+](=O)[O-])cc1,10µM*,nt,8%,nt,nt
O=C(CSc1nnnn1-c1cccnc1)Nc1ccc(OCc2ccccc2)cc1,4µM*,-12%,25%[38.3 µM],1,-28
CN(C)C(=O)CN(c1ccc2c(c1)OCO2)S(C)(=O)=O,9%,-6%,18%[38.3 µM],2,-106*
O=C(C1COc2ccccc2O1)N1CCN(c2ccccc2Cl)CC1 (configuration not stated),-5%,nt,5%,nt,nt
Clc1ccccc1CSc1nnc(-c2cccnc2)n1Cc1ccco1,7.9µM*,28µM*,13%[38.3 µM],3,?
Cc1cc(C)n(C(=O)c2ccc(Cn3nc(C)c(Br)c3C)o2)n1,0%,-6%,7%,-4,-100*
COc1ccc(OC)c(NC=C2C(=O)OC3(CCCCC3)OC2=O)c1,0.089µM*,?,8%[38.3 µM],6,-6
C=CCn1c(COc2ccc(Cl)cc2)nnc1SCC(=O)N/N=C/c1ccccc1,-2%,0%,2%[38.3 µM],5,-18
Cc1ccc(CNC(=O)COC(=O)c2ccc(Br)cc2)cc1,11%,-11%,-2%,nt,52
COc1cc(/C=N/NC(=S)Nc2cccc(C(=O)O)c2)cc(OC)c1OC,14µM*,-23%,-3%,17,-27
COc1ccccc1C(=O)NNC(=S)NC(=O)c1sc2ccccc2c1Cl,-11%,-10%,-3%,nt,-25
SMILES,ALDH1A1 block,HPGD inh,IMPase Li cell,IMPase cell inh,PNC inhibitor
CC(NC(=O)C1CCC(CNS(=O)(=O)c2ccccc2)CC1)c1ccc2c(c1)OCCO2 (configuration not stated),?,nt,0%,nt,nt
C=CCN=C1NN=C(c2cc(C)n(CC=C)c2C)CS1,?,-26%,4%,nt,0
COc1ccc(N=C2S/C(=C\c3ccc(C)o3)C(=O)N2CC(C)C)cc1,8.9µM*,-26%,-1%[38.3 µM],3,14
COc1ccc(C(=O)Nc2ccc(S(=O)(=O)NC(C)(C)C)cc2)cc1[N+](=O)[O-],18µM*,nt,12%,nt,nt
Cc1sc2nc(CN3CCOCC3)nc(Oc3ccc(NC(=O)c4ccco4)cc3)c2c1C,18µM*,nt,nt,8,37
CC(=O)N1CCN(c2ccc(NC(=O)c3ccc(N4CCCC4)c([N+](=O)[O-])c3)cc2Cl)CC1,7.9µM*,-5%,-3%,-4,?
CCOC(=O)c1c(C)[nH]c(C)c1C=O,5%,nt,3%,nt,nt
COC(=O)CC1[C@@]2(C)C[C@]34OC5(C)OC6(C7CC(=O)OC(c8ccoc8)[C@]7(C)CCC6(O5)[C@]13C)C(OC(C)=O)[C@]4(OC(C)=O)C2OC(C)=O (some centres not stated),10%,-2%,10%,nt,nt
CCN1C(=O)[C@H]2[C@@H]3[C@H](O)C=CC(=O)[C@H]3CC[C@H]2C1=O,3.2µM*,nt,nt,nt,nt
O=C1[C@H]2[C@H]3[C@H](O)[C@H](O)C/C(=N/OC[C@@H](O)COCc4ccco4)[C@@H]3CC[C@@H]2C(=O)N1C1CCCCC1,2%[13.5 µM],nt,nt,nt,nt
O=C(CC1Sc2ccccc2NC1=O)Nc1cccc(-c2nnc3n2CCCCC3)c1 (configuration not stated),-1%,32µM*,3%[38.3 µM],3,-13
Cc1onc(-c2ccccc2)c1C(=O)Nc1sc2c(c1C#N)CCC2,?,?,28%[38.3 µM],-10,25
C/C=N\NC(=O)CNC(=O)CNC(=O)c1ccccc1,12%,nt,3%,nt,nt
Cc1cc(Cl)ccc1OCCCC(=O)NC1CCN(C)CC1,1%,-2%,23%[38.3 µM],1,43
N/C(=N\OC(=O)CCC1CCCC1)c1cccc([N+](=O)[O-])c1,-2%,nt,nt,-2,-24
Cc1ccccc1CSc1nc2c(c(=O)[nH]1)CCC2,9%,3.5µM*,-1%[38.3 µM],5,3
CCS(=O)(=O)c1ccc(NC(=O)c2ccccc2Cl)c(O)c1,16µM*,-20%,-8%,5,-8
N=C1S/C(=C\c2cn[nH]c2-c2ccc(F)cc2)C(=O)N1c1ccccc1F,4%,13µM*,2%,-4,?
O=C1OC(c2ccccc2)=N/C1=C\N1CCCCC1,-16%,-28%,-4%[38.3 µM],-4,48
Cc1noc(C)c1C(=O)NNc1ccc(C(C)C)cc1,11µM*,nt,nt,nt,nt
O=C(/C=C/c1ccccc1)NC(NC(=S)Nc1cc(Cl)ccc1Cl)C(Cl)(Cl)Cl (configuration not stated),22µM*,-8%,-1%[38.3 µM],4,-14
COc1ccc(-c2ccc3c(n2)CCCN3C[C@H](O)CN2CCCc3nc(-c4ccc(Br)cc4)ccc32)cc1,-14%[13.5 µM],nt,nt,nt,nt
O=C(CSC1=NCCS1)NC1CCCCC1,2%,?,-8%[38.3 µM],-4,18
CS(=O)(=O)N(CC(=O)O)Cc1ccccc1,-6%[13.5 µM],-7%,0%,nt,nt
Cc1ccccc1C(=N)c1ccccc1Cc1cccc2ccccc12,-2%[13.5 µM],-7%,0%,nt,nt
CC(=O)N1CCN(C(=S)c2ccc(N(C)C)cc2)CC1,8.9µM*,20µM*,?,2,9
O=C(Cc1ccc(Cl)cc1)NCc1ccccc1Cl,7%,nt,0%,nt,nt

# Screening results (PubChem)
